# Source: the supplement of paper PMC8728848
# The sample as a whole holds a higher share of the strongest signals than the screen did.
# B1: PX9937A-bvu-521-23-521 (Bacteroides vulgatus) (protein)
# chain: LDLAPEDYYGAGNFWKEASQPKAFMLGLHAQLRSYYDMFYTLGELRGGTQRVGTSSLNTSLNYADIRSQNISEDIPGISNWNGLYSPIMQVNHFIQEVENGCTFLDDATRSRYLGQAYGMRALYYFMLYRTFGGVPLITKVDILDGKPSADKFYVERATPEATMEFIKADINKSENYFGNNTSFDAYDWSRYATLMLKAEIYMWAAKVSITGFTATGATDLQTAKTALSGIIGHFELMDNFASIFSCDNKKNTEIIFAMPFIEGEASNDGGRFLYQDAVFLGQAYGRNGKVIEKDTLNLKGTGGVFRDEYTEDFWKTFKEGDSRRDATFMEYYMKNDNGTLSEFGCVMKKRIGTINSNDNRIYISDIPVYRYADALLMMAEIENGLNNPCASYINEVRKRAYGDTFEENKYTEGSYAENELAILQERDKEFVSEGKRWFDVLRMHDASGRSLVFSANANYPGTNPILGTEEAYKMLWPVNIGTLNVNPLLTQTPGYGKK
# Tests used:
# Assay in all cases: glycan array binding signal (z-score within array); higher = stronger binding
# Details in all cases: glycan notation: IUPAC condensed, linker removed
# Fuc(a1-2)Gal(b1-3)GlcNAc = molecular target: Fuc(a1-2)Gal(b1-3)GlcNAc
# Outline: (§1)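 The Consortium for Functional Glycomics database supplied 3228 glycan arrays, of which those lacking an available protein sequence were dropped. The binding signal, a within-array Z-score, was averaged across arrays of the same protein sequence and across linkers. Negative scores can be read as non-binding.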
# [1] = molecular target: Fuc(a1-2)Gal(b1-4)GlcNAc(b1-2)Man(a1-3)[Fuc(a1-2)Gal(b1-4)GlcNAc(b1-2)Man(a1-6)]Man(b1-4)GlcNAc(b1-4)[Fuc(a1-6)]GlcNAc
# Outline: as §1
# [2] = molecular target: Fuc(a1-2)Gal(b1-4)GlcNAc(b1-3)Gal(b1-4)GlcNAc(b1-2)Man(a1-3)[Fuc(a1-2)Gal(b1-4)GlcNAc(b1-3)Gal(b1-4)GlcNAc(b1-2)Man(a1-6)]Man(b1-4)GlcNAc(b1-4)GlcNAc
# Outline: as §1
# [3] = molecular target: Fuc(a1-2)Gal(b1-4)GlcNAc(b1-3)[Fuc(a1-3)[Gal(b1-4)]GlcNAc(b1-6)]Gal(b1-4)Glc
# Outline: as §1
# [4] = molecular target: Fuc(a1-2)Gal3S(b1-4)GlcNAc
# Outline: as §1
# [5] = molecular target: Fuc(a1-2)[Gal(a1-3)]Gal(b1-3)GalNAc(b1-3)Gal(a1-4)Gal(b1-4)Glc
# Outline: as §1
# [6] = molecular target: Fuc(a1-2)[Gal(a1-3)]Gal(b1-4)GlcNAc(b1-2)Man(a1-3)[Fuc(a1-2)[Gal(a1-3)]Gal(b1-4)GlcNAc(b1-2)Man(a1-6)]Man(b1-4)GlcNAc(b1-4)GlcNAc
# Outline: as §1
# [7] = molecular target: Fuc(a1-2)[Gal(a1-3)]Gal(b1-4)GlcNAc(b1-3)GalNAc
# Outline: as §1
# [8] = molecular target: Fuc(a1-2)[Gal(a1-3)]Gal(b1-4)[Fuc(a1-3)]GlcNAc(b1-3)GalNAc
# Outline: as §1
# [9] = molecular target: Fuc(a1-2)[GalNAc(a1-3)]Gal(b1-4)GlcNAc(b1-3)[Fuc(a1-2)[GalNAc(a1-3)]Gal(b1-4)GlcNAc(b1-6)]GalNAc
# Outline: as §1
# [10] = molecular target: Fuc(a1-2)[GalNAc(a1-3)]Gal(b1-4)GlcNAc(b1-6)GalNAc
# Outline: as §1
# [11] = molecular target: Fuc(a1-2)[GalNAc(a1-4)]Gal(b1-4)GlcNAc
# Outline: as §1
# [12] = molecular target: Gal(a1-3)Gal(b1-4)GlcNAc(b1-2)Man(a1-3)[Gal(a1-3)Gal(b1-4)GlcNAc(b1-2)Man(a1-6)]Man(b1-4)GlcNAc(b1-4)GlcNAc
# Outline: as §1
# [13] = molecular target: Gal(a1-3)Gal(b1-4)[Fuc(a1-3)]GlcNAc(b1-2)Man(a1-3)[Gal(a1-3)Gal(b1-4)[Fuc(a1-3)]GlcNAc(b1-2)Man(a1-6)]Man(b1-4)GlcNAc(b1-4)GlcNAc
# Outline: as §1
# [14] = molecular target: Gal(a1-3)[Gal(a1-4)]Gal(b1-4)GlcNAc
# Outline: as §1
# Gal(b1-3)GlcNAc = molecular target: Gal(b1-3)GlcNAc
# Outline: as §1
# Gal(b1-3)GlcNAc(b1-2)Man = molecular target: Gal(b1-3)GlcNAc(b1-2)Man
# Outline: as §1
# [15] = molecular target: Gal(b1-3)GlcNAc(b1-3)Gal(b1-4)GlcNAc(b1-2)Man(a1-3)[Gal(b1-3)GlcNAc(b1-3)Gal(b1-4)GlcNAc(b1-2)Man(a1-6)]Man(b1-4)GlcNAc(b1-4)GlcNAc
# Outline: as §1
# [16] = molecular target: Gal(b1-4)GlcNAc(b1-2)[Gal(b1-4)GlcNAc(b1-6)]Man(a1-6)[Gal(b1-4)GlcNAc(b1-2)Man(a1-3)]Man(b1-4)GlcNAc(b1-4)GlcNAc
# Outline: as §1
# [17] = molecular target: Gal(b1-4)GlcNAc(b1-3)Gal(b1-4)GlcNAc(b1-3)Gal(b1-4)GlcNAc(b1-3)Gal(b1-4)GlcNAc(b1-3)Gal(b1-4)GlcNAc(b1-2)Man(a1-3)[Gal(b1-4)GlcNAc(b1-3)Gal(b1-4)GlcNAc(b1-3)Gal(b1-4)GlcNAc(b1-3)Gal(b1-4)GlcNAc(b1-3)Gal(b1-4)GlcNAc(b1-2)Man(a1-6)]Man(b1-4)GlcNAc(b1-4)GlcNAc
# Outline: as §1
# [18] = molecular target: Gal(b1-4)GlcNAc(b1-6)[Gal(b1-3)]GalNAc
# Outline: as §1
# [19] = molecular target: Gal(b1-4)GlcNAc(b1-6)[Gal(b1-4)GlcNAc(b1-3)]GalNAc
# Outline: as §1
# Gal(b1-4)GlcNAc6P = molecular target: Gal(b1-4)GlcNAc6P
# Outline: as §1
# Gal3S(b1-3)GalNAc = molecular target: Gal3S(b1-3)GalNAc
# Outline: as §1
# [20] = molecular target: Gal3S(b1-4)[Fuc(a1-3)]GlcNAc6S
# Outline: as §1
# Gal6S(b1-3)GlcNAc6S = molecular target: Gal6S(b1-3)GlcNAc6S
# Outline: as §1
binder,measurement,setting,value
B1,glycan array binding signal (z-score),Fuc(a1-2)Gal(b1-3)GlcNAc,-0.251
same,glycan array binding signal (z-score),[1],0.307
same,glycan array binding signal (z-score),[2],0.158
same,glycan array binding signal (z-score),[3],-0.083
same,glycan array binding signal (z-score),[4],-0.223
same,glycan array binding signal (z-score),[5],-0.525
same,glycan array binding signal (z-score),[6],0.549
same,glycan array binding signal (z-score),[7],-0.367
same,glycan array binding signal (z-score),[8],-0.237
same,glycan array binding signal (z-score),[9],-0.334
same,glycan array binding signal (z-score),[10],0.027
same,glycan array binding signal (z-score),[11],-0.319
same,glycan array binding signal (z-score),[12],0.763
same,glycan array binding signal (z-score),[13],6.91
same,glycan array binding signal (z-score),[14],2.4
same,glycan array binding signal (z-score),Gal(b1-3)GlcNAc,-0.312
same,glycan array binding signal (z-score),Gal(b1-3)GlcNAc(b1-2)Man,-0.189
same,glycan array binding signal (z-score),[15],-0.279
same,glycan array binding signal (z-score),[16],4.26
same,glycan array binding signal (z-score),[17],2.53
same,glycan array binding signal (z-score),[18],6.72
same,glycan array binding signal (z-score),[19],0.459
same,glycan array binding signal (z-score),Gal(b1-4)GlcNAc6P,0.719
same,glycan array binding signal (z-score),Gal3S(b1-3)GalNAc,-0.408
same,glycan array binding signal (z-score),[20],-0.018
same,glycan array binding signal (z-score),Gal6S(b1-3)GlcNAc6S,-0.386
